Inconclusive results are not listed. Calls of active or inactive are those of the source. Unless noted, the call rests on the fitted dose curve; in most records, active means well fitted curve in the direction sought with a large enough effect in the repeat runs; inconclusive means weak or mixed curves; inactive means no such curve, though single readings can be large; an effect the other way counts as inactive or inconclusive.
How the values were obtained:
[1] = qHTS assay for small molecule agonists of the p53 signaling pathway (AID 651631; calls by dose curve; further: nearly all actives have a fitted effect of over 15% in size)
Procedure, shortened: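 Stably transfected HCT-116 cells (beta-lactamase behind p53 response elements) get compounds after a 5 h settling period; 16 h later at 37 °C, FRET substrate is loaded and fluorescence read after 2 h.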

[2] = qHTS assay for small molecule agonists of the p53 signaling pathway - cell viability (AID 651633; calls by dose curve;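 further: p53RE-bla HCT reporter cells with a stable beta-lactamase p53 reporter; series mostly up to about 83 µM; nearly all actives have a fitted effect of over 30% in size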)
Procedure, shortened: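 p53RE-bla cells were treated with compound for 16 hours at 37 C. Cytotoxicity was then measured as CellTiter-Glo luminescence after 30 min at room temperature.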

[3] = qHTS assay for small molecules that induce genotoxicity in human embryonic kidney cells expressing luciferase-tagged ATAD5 - cell viability (AID 651634; calls by dose curve; further: nearly all actives have a fitted effect of over 25% in size)
Procedure, shortened: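 Seeding of 2,000 HEK293T ATAD5-luciferase cells per well preceded pin-tool compound transfer. Plates sat 15.5 hr at 37C under 5% CO2, then fluorescence was read after 30 min with CellTiter-Fluor.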

[4] = qHTS assay for small molecule disruptors of the mitochondrial membrane potential - cell viability (AID 720634; calls by dose curve;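 further: human HepG2 liver cancer cells; series mostly up to about 83 µM; nearly all actives have a fitted effect of over 20% in size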)
Procedure, shortened: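 Measuring cytotoxicity alongside mitochondrial potential, the screen quantified ATP by luminescence in HepG2 cells after 1 hr compound incubation and a 30 min room-temperature CellTiter-Glo step.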

[5] = qHTS assay to test for compound auto fluorescence at 590 nm (red) in HepG2 cells (AID 720674)
Procedure, shortened: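 Seeding: 2,000 HepG2 cells/well, MEM/10% FBS, overnight 37 C. Dosing: compound vs DMSO. Incubation: 1 hr, 37 C, 5% CO2. Read: fluorescence 540 ex/590 em, Rose Bengal sodium as red reference.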

[6] = qHTS assay to test for compound auto fluorescence at 535 nm (green) in HepG2 cells (AID 720675)
[7] = qHTS assay to test for compound auto fluorescence at 460 nm (blue) in HEK293 cells (AID 720678)
Procedure, shortened: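 Blue-channel (Ex/Em 405/460 nm) intensity measured in HEK293 cultures after overnight compound exposure at 37C; signal expressed relative to triamterene. Cells plated 2,000 per well in 10% dialyzed FBS medium and allowed 4-5 hr to attach.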

[8] = qHTS assay to test for compound auto fluorescence at 590 nm (red) in HEK293 cells (AID 720679)
Procedure, shortened: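 Red-channel autofluorescence (Ex/Em 540/590 nm; Rose Bengal sodium reference) was measured after overnight 37C, 5% CO2 exposure of attached HEK293 cells, 2,000 per well in medium with 10% dialyzed FBS.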

[9] = qHTS assay for small molecule disruptors of the mitochondrial membrane potential (AID 720635)
Procedure, shortened: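 HepG2 cells exposed to compound 1 hr at 37C, then Mito-MPS dye 30 min. Ratio read of aggregate (540/590 nm) versus monomer (490/535 nm) fluorescence.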

[10] = qHTS assay for small molecules that induce genotoxicity in human embryonic kidney cells expressing luciferase-tagged ATAD5 (AID 651632); further: nearly all actives have a fitted effect of over 15% in size
Procedure, shortened: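 Reporter cells (HEK293T) express luciferase-tagged ATAD5, a protein that accumulates after DNA damage. Treat 16 hr at 37C/5% CO2, add Amplite, wait 30 min at RT, and read luminescence.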
On the % scale 0 is the no-effect control and ±100 the full control effect.

C=CC(OCC)OCC
inactive: outcome [1] | outcome [2] | Potency [3] | outcome [4] | outcome [5] | outcome [6] | outcome [7] | outcome [8]

OCCCCC(O)CO (configuration not stated)
inactive: outcome [1] | outcome [2] | Potency [3] | outcome [4] | Potency [9] | outcome [5] | outcome [6] | outcome [7] | outcome [8]

Cc1ccccc1N=O
inactive: outcome [1] | Potency [10] | outcome [2] | Potency [3] | outcome [4] | outcome [5] | outcome [6] | outcome [7] | outcome [8]

C=C(C)C(=O)OCCN(CC)CC
inactive: outcome [1] | outcome [2] | Potency [3] | outcome [4] | Potency [9] | outcome [5] | outcome [6] | outcome [7] | outcome [8]

COC(=O)[C@@H]1[C@H]2C[C@H]3c4[nH]c5ccccc5c4CCN3C[C@@H]2CC[C@@H]1O
inactive: outcome [1] | outcome [2] | Potency [3] | outcome [4] | Potency [9] | outcome [5] | outcome [6] | outcome [7] | outcome [8]

Nc1nnc(-c2cccc(Cl)c2Cl)c(N)n1
inactive: outcome [1] | Potency [10] | outcome [2] | Potency [3] | outcome [5] | outcome [6] | outcome [7] | outcome [8]

O=C(O)c1cc(Cl)cc([N+](=O)[O-])c1Cl
inactive: outcome [1] | Potency [10] | outcome [2] | Potency [3] | outcome [4] | outcome [5] | outcome [6] | outcome [7] | outcome [8]

NC(CO)C(=O)NNCc1ccc(O)c(O)c1O (configuration not stated)
inactive: outcome [1] | Potency [10] | outcome [2] | Potency [3] | outcome [4] | outcome [5] | outcome [6] | outcome [7] | outcome [8]

Cc1cc2cc3c(C)cc(=O)oc3c(C)c2o1
inactive: outcome [1] | Potency [10] | outcome [2] | Potency [3] | outcome [4] | fluorescence, relative to Rose Bengal [5] 0.738% [at 18.6 µM] | fluorescence, % of fluorescein control [6] -0.0056% [at 18.6 µM] | fluorescence, % of triamterene [7] 1.9% [at 18.6 µM] | fluorescence, % of fluorescent control [8] 0.0391% [at 18.6 µM]

CC1COc2ccccc2N1 (configuration not stated)
inactive: outcome [1] | outcome [2] | Potency [3] | outcome [4] | outcome [5] | outcome [6] | outcome [7] | outcome [8]

O=P(O)(O)OP(=O)(O)O
inactive: outcome [1] | outcome [2] | Potency [3] | outcome [4] | Potency [9] | outcome [5] | outcome [6] | outcome [7] | outcome [8]

NCCN1CCOCC1
inactive: outcome [1] | outcome [2] | Potency [3] | outcome [4] | Potency [9] | outcome [5] | outcome [6] | outcome [7] | outcome [8]

FC(F)(F)c1ccccc1-n1ccnc1
inactive: outcome [1] | outcome [2] | Potency [3] | outcome [4] | Potency [9] | outcome [5] | outcome [6] | outcome [7] | outcome [8]

O=C(NCCN1CCOCC1)c1ccc(Cl)cc1
inactive: outcome [1] | outcome [2] | Potency [3] | outcome [4] | Potency [9] | outcome [5] | outcome [6] | outcome [7] | outcome [8]

C=Cc1ccccn1
inactive: outcome [1] | outcome [2] | Potency [3] | outcome [4] | Potency [9] | outcome [5] | outcome [6] | outcome [7] | outcome [8]

O=C(NCCc1c[nH]c2ccccc12)c1cccnc1
inactive: outcome [1] | outcome [2] | Potency [3] | outcome [4] | outcome [5] | outcome [6] | outcome [7] | outcome [8]

CCC(C=O)CC
inactive: outcome [1] | Potency [10] | outcome [2] | Potency [3] | outcome [4] | outcome [5] | outcome [6] | outcome [7] | outcome [8]

CC1=CCC(C(C)C)=CC1
inactive: outcome [1] | Potency [10] | outcome [2] | Potency [3] | outcome [5] | outcome [6] | outcome [7] | outcome [8]

CC(=O)OC(C)OC(=O)C(C)c1ccc(-c2ccccc2)c(F)c1 (configuration not stated)
inactive: outcome [1] | outcome [2] | Potency [3] | outcome [4] | Potency [9] | outcome [5] | outcome [6] | outcome [7] | outcome [8]

CCOc1cc([N+](=O)[O-])c(OCC)cc1N1CCOCC1
inactive: outcome [1] | Potency [10] | outcome [2] | outcome [4] | outcome [5] | outcome [6] | outcome [7] | outcome [8]

C=COCCOCCOCCOC=C
inactive: outcome [1] | outcome [2] | Potency [3] | outcome [4] | Potency [9] | outcome [5] | outcome [6] | outcome [7] | outcome [8]

COCCOCCOCCOCCO
inactive: outcome [1] | Potency [10] | outcome [2] | Potency [3] | outcome [4] | outcome [5] | outcome [6] | outcome [7] | outcome [8]

C#CC(C)N(C)C(=O)Nc1ccc(Cl)cc1 (configuration not stated)
inactive: outcome [1] | Potency [10] | outcome [2] | Potency [3] | outcome [5] | outcome [6] | outcome [7] | outcome [8]

N#Cc1ccc(C(=O)O)cc1
inactive: outcome [1] | outcome [2] | Potency [3] | outcome [4] | Potency [9] | outcome [5] | outcome [6] | outcome [7] | outcome [8]

CC(COC(C)(C)C)OCCCO (configuration not stated)
inactive: outcome [1] | outcome [2] | Potency [3] | outcome [4] | Potency [9] | outcome [5] | outcome [6] | outcome [7] | outcome [8]

O=C(NCC(O)CO)c1c(I)c(C(=O)NCC(O)CO)c(I)c(N(CCO)C(=O)CO)c1I (configuration not stated)
inactive: outcome [1] | outcome [2] | Potency [3] | outcome [4] | Potency [9] | fluorescence, relative to Rose Bengal [5] -0.211% [at 18.6 µM] | fluorescence, % of fluorescein control [6] -0.0278% [at 18.6 µM] | fluorescence, % of triamterene [7] 0.0229% [at 18.6 µM] | fluorescence, % of fluorescent control [8] -0.351% [at 18.6 µM]

From PubChem BioAssay (Tox21)
